Test results taken from PubChem BioAssay (NCI).
Values joined by “and” are separate entries in the source; they are usually repeats but may differ in a detail not shown here. Equal entries are not always repeated. This is part of a sample that, as a whole, favours compounds with a hit. Of some 83,000 tested, about 20% had one in any assay.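 48-hour exposure, single concentration, 96-well plates; percent growth endpoint where 0 means no net growth. Active: below 10.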 Active and inactive are the calls of the source.

These molecules were tested on OVCAR-5 ovarian (assay: NCI-60 one-dose screen, 48 h (100 = growth as untreated, 0 = no growth, -100 = all killed)). Details: 10 µM unless noted.
Description: Growth inhibition of the OVCAR-5 human tumor cell line is measured as a screen for anti-cancer activity. Cells are grown in 96 well plates and exposed to the test compound for 48 hours. Compounds are tested at a single concentration, which is 10^-5 M for most compounds. The reported endpoint is percent growth (GI% or GIPRCNT), where numbers from 0 - 100% represent growth inhibition, and numbers from -100% - 0 represent cell death. For example, a value of 40 represents 60% growth inhibition. A value of 0 means no net growth occurred over the course of the experiment. A value of -40 indicates 40% of cells at the beginning of the experiment died by the end of the experiment. A value of -100 means all cells are dead at the end of the experiment.
NCI-60 Human Tumor Cell Lines Screen was performed using the standard one-dose NCI protocol, which is described in more detail at https://dtp.cancer.gov/discovery_development/nci-60/default.htm.
Compounds with GIPRCNT values below 10 were considered active. Activity score was based on GIPRCNT using the following formula: […]
Score is 0 for GIPRCNT values of 100 or above, 50 for GIPRCNT values of 0, and 100 for GIPRCNT values of -100.
In the case of `O=C(Nc1ccccc1)OCC(CN1CCCCC1)OC(=O)Nc1ccccc1` (stereo not given), the growth is reported as 105% (inactive) and 96.7% (inactive).
In the case of `CCCCNC(=O)c1ccccc1C`, the growth is reported as 94.4% (inactive).
With `c1ccc2c[n+](Cc3ccc4ccccc4n3)ccc2c1` the growth was 105% (inactive).
For `COc1ccc(CCNC(=S)NN)cc1OC`, the growth was 104% (inactive).
For `O=C(O)COc1ccccc1F`, the growth was 104% (inactive).
With `COc1ccc(C(=O)C(O)c2ccc(OC)cc2)cc1` (stereo not given) the growth was 111% (inactive) and 109% (inactive).
`COC(=O)c1nc(=S)[nH]c(C(=O)OC)c1C(=O)c1ccccc1` was tested, and the growth was 106% (inactive).
With `C/C(CC(C)C)=N/NC(N)=S` the growth was 114% (inactive).
With `Nc1[nH][nH]c(=O)c1N=Nc1ccccc1` the growth was 101% (inactive) and 109% (inactive).
For `Cc1cc2ccccc2c2cc3ccccc3cc12`, the growth was 86.9% (inactive).
In the case of `CCOC(=N)c1ccc(C(=N)OCC)cc1`, the growth is reported as 105% (inactive).
In the case of `C(#CCN1CCOCC1)CCCN1CCOCC1`, the growth is reported as 102% (inactive) and 82.7% (inactive).
In the case of `O=C1C2=C(Nc3cc(Cl)ccc3N2)OC1c1c[nH]c2ccc(COc3ccccc3)cc12` (stereo not given), the growth is reported as 88.2% (inactive).
With `O=C(O)C1CSCN1` (stereo not given) the growth was 118% (inactive) and 88.8% (inactive).
In the case of `Cc1ccc(S(=O)(=O)n2ccnc2)cc1`, the growth is reported as 102% (inactive).
With `Cn1c(N)c(N=O)c(=O)n(C)c1=O` the growth was 111% (inactive) and 104% (inactive).
For `CNc1ccc(O)cc1`, the growth was 114% (inactive) and 107% (inactive).
`O=C1C=CC(=O)N1Cc1ccco1` was tested, and the growth was 62.1% (inactive).
In the case of `C(=N\OCCc1ccccc1)/c1ccccn1`, the growth is reported as 101% (inactive) and 102% (inactive).
In the case of `Nc1ccccc1SC(CC(=O)c1ccccc1)c1cccc([N+](=O)[O-])c1` (stereo not given), the growth is reported as 105% (inactive) and 119% (inactive).
`CC(=O)c1cc2ccccc2o1` was tested, and the growth was 87.7% (inactive).
With `CC1CC(O)CC(C)(C)C1.CC1CC(O)CC(C)(C)C1.CC1CC(O)CC(C)(C)C1.CC1CC(O)CC(C)(C)C1.[Ti]` (stereo not given) the growth was 114% (inactive).
In the case of `COc1cc2c(cc1O)C(=O)CCCC2`, the growth is reported as 92.8% (inactive).
For `CC(CN(C)C)CN1c2ccccc2Sc2ccccc21` (stereo not given), the growth was 88.9% (inactive) and 79.7% (inactive).
For `O=P(O)(O)OC1C(OP(=O)(O)O)C(OP(=O)(O)O)C(OP(=O)(O)O)C(OP(=O)(O)O)C1OP(=O)(O)O.[Cu+2]` (stereo not given), the growth was 155% (inactive).
In the case of `CCC/C(=N/NC(N)=O)c1ccco1`, the growth is reported as 91.2% (inactive).
For `N=C(N=C(N)N)N1CCOCC1`, the growth was 99.3% (inactive).
`Clc1ccc(/C=C/c2ccc3ccccc3n2)cc1` was tested, and the growth was 35.6% (inactive) and 92.6% (inactive) and 74.5% (inactive).
`O=C(OCc1ccccc1)c1ccccc1` was tested, and the growth was 102% (inactive) and 91.7% (inactive).
`N=C(N)N1CCc2ccccc2C1` was tested, and the growth was 88.4% (inactive).
For `N#Cc1c[nH]n2ccnc12`, the growth was 107% (inactive).
With `Oc1ccc(O)c(-c2ccccc2)c1` the growth was 102% (inactive).
`CC(=O)C[n+]1ccccc1Sc1ccc(Cl)cc1` was tested, and the growth was 148% (inactive).
`C/C(=C\c1ccccc1)C(O)C(=O)c1nc2ccc([N+](=O)[O-])cc2[nH]c1=O` (stereo not given) was tested, and the growth was 96% (inactive).
With `O=C(O)c1ccc2c3ccc(C(=O)O)c4c(C(=O)O)ccc(c5ccc(C(=O)O)c1c25)c43` the growth was 84.2% (inactive).
For `CCN(CC)CCO/N=C1\CC(c2ccc(OC)c(OC)c2)Oc2ccccc21` (stereo not given), the growth was 95.4% (inactive).
In the case of `CCOC(=O)c1csc(N)n1`, the growth is reported as 106% (inactive) and 104% (inactive).
With `O=C(O)C(Cc1ccc(OS(=O)(=O)Cc2ccccc2)cc1)NS(=O)(=O)Cc1ccccc1` (stereo not given) the growth was 123% (inactive) and 112% (inactive).
For `N#Cc1ccc(/C=C/C(=O)c2ccccc2)cc1`, the growth was 108% (inactive) and 91.1% (inactive).
With `COc1cc(C2c3cc4c(cc3C(OC(=O)C[n+]3ccccc3)C3COC(=O)C23)OCO4)cc(OC)c1OC` (stereo not given) the growth was 54% (inactive).
